# Measured values: PubChem BioAssay
# Target: Follistatin-related protein 3 (Homo sapiens) (UniProt O95633)
# Experiment: compounds binding follistatin-related protein 3 – biochemical, small-molecule microarray, 635 nm fluorescence, primary screen (AID 1105);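 note: score merges emission near 667 nm and signal to noise per printed spot across three slides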
# Details: FSTL3 binding, higher = more signal
# Follistatin-related protein 3 (Homo sapiens), sequence (O95633 whole entry, looked up): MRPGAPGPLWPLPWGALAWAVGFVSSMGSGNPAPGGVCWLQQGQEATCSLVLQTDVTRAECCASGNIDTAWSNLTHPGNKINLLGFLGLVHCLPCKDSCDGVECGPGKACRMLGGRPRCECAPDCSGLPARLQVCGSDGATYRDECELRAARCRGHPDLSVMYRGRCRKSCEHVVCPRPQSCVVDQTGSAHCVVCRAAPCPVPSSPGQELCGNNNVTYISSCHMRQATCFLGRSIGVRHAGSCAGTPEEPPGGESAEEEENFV
row,SMILES,composite z-score
1,Cc1ccc(S[C@]2(C(=O)NCCN3CCOCC3)CC(=O)N(Cc3ccccc3Cl)[C@@H]2c2ccc(CO)cc2)cc1,-0.51
2,C[C@@]1([C@@H](NC(=O)c2ccccc2)c2ccc(-c3ccccc3)cc2)C[C@H]1C1CCCCC1,-0.503
3,COc1ccc(COC2OC[C@]3(C)[C@H]4C5=C(CN3C(=O)OC(C)(C)C)[C@H](C)C(CO)C(CO)C5CC[C@@H]24)cc1 (stereo not given in full),1.07
4,C=C(/C(=C/C[C@@H](OC(C)=O)c1ccc(OCCO)cc1)c1cnc2ccccc2c1)C(C)C,0.77
5,C=CCOC(=O)[C@@H]1[C@H]2C(=O)O[C@H](c3ccccc3)[C@H](c3ccccc3)N2[C@H](c2ccc(OCCOC(=O)[C@@H]3C[C@@H]4C(=O)N[C@@H](Cc5ccccc5)C(=O)N4[C@@H]3c3ccc(O)cc3)cc2)[C@@]12C(=O)Nc1ccc(I)cc12,1.38
6,CCCCCC1=C2CNC(CCC)(C(=O)OC)C=C2C(C)C1=O (stereo not given),-0.435
7,C=C(C)C1C(=C)CN([C@H](CO)c2ccccc2)C1=O (stereo not given in full),-0.0684
8,O=C1C2C=CC(C(O)c3ccc(F)cc3)N(Nc3ccccc3F)C2C(=O)N1c1ccccc1 (stereo not given),0.396
9,CCOc1cc(C(O)C2C=CC3C(=O)N(c4ccccc4)C(=O)C3N2Nc2ccccc2)ccc1O (stereo not given),0.128
10,CCCCCN1CC=CC23O[C@@H]4/C=C\CCCOC(=O)C4[C@H]2C(=O)N(C(CO)C(C)C)[C@@H]3C1=O (stereo not given in full),-0.188
11,CC(CO)N1C(=O)[C@@H]2C3C(=O)OCCC/C=C\[C@H]3OC23C=CCN(c2ccc4ccccc4c2)C(=O)[C@@H]13 (stereo not given in full),-0.718
12,COCCCNC(=O)C1N=C(c2ccc(OCCCO)cc2)N(c2ccccc2)O1 (stereo not given),0.784
13,COCCOC(=O)N1C(=O)[C@@]2(c3cc(C#CCCO)ccc31)[C@H](C(=O)N1CCN(c3ncccn3)CC1)[C@H]1C(=O)O[C@H](c3ccccc3)[C@H](c3ccccc3)N1[C@@H]2c1ccccc1OCCO,0.751
14,CS(=O)(=O)CCOC(=O)C1=CC(CCCO)=CC(c2ccc(CN3CCCC3)cc2)N(Cc2cc3c(cc2Br)OCO3)C=C1C(=O)OCCS(C)(=O)=O (stereo not given),0.634
15,CCOC(=O)[C@H]1CC=C2CC1C(=O)N1CCC[C@@H]1[C@@H]2O[Si](C)(C)C(C)(C)C (stereo not given in full),-1.02
16,COC(=O)[C@@]1(Cc2ccccc2)[C@H]2c3cc(C(=O)N4CCCC4)n(Cc4cccc5ccccc45)c3C[C@H]2CN1C(=O)c1ccccc1,0.272
17,CC(C)(C)OC(=O)CC[C@]1(C(=O)NCC(O)CO)COC(c2ccc(OCCCO)cc2)=N1 (stereo not given in full),-0.952
18,CCc1oc(CC[C@@H](CO)NC(=O)NCCn2cc(C3(O)CCCCC3)nn2)c(C(=O)OC)c1C(=O)OC,1.33

row,SMILES,composite z-score
1,COCCOC(=O)N1C(=O)[C@@]2(c3cc(C#Cc4ccc(OC)cc4)ccc31)[C@H](C(=O)N1CCCCCCC1)[C@H]1C(=O)O[C@H](c3ccccc3)[C@H](c3ccccc3)N1[C@@H]2c1ccc(OCCO)cc1,1.45
2,O=C(NCc1ccccc1)[C@@H]1c2ccccc2C(=O)N(CC23CC4CC(CC(C4)C2)C3)[C@H]1c1ccc(CO)cc1,1.43
3,COC(=O)[C@@]1(Cc2ccc(OC)cc2)[C@H]2c3cc(C(=O)N(C)C)n(Cc4cccc5ccccc45)c3C[C@H]2CN1C(=O)c1ccccc1,0.553
4,COc1ccc(C(O)C2C=CC3C(=O)N(c4ccccc4)C(=O)C3N2Nc2ccccc2F)cc1OCc1ccccc1 (stereo not given),0.711
5,COc1ccc(CCNC(=O)[C@@]2(C)c3ccccc3C(=O)N(Cc3cc(F)cc(C(F)(F)F)c3)[C@H]2c2ccc(CO)cc2)cc1,-0.972
6,O=C1OCCC/C=C\[C@H]2OC34C=CCN(CCN5CCOCC5)C(=O)[C@H]3N(CCCO)C(=O)[C@@H]4C12 (stereo not given in full),-0.621
7,COc1cc2c(cc1OC)CN(C(=O)[C@H]1[C@@H]3C(=O)O[C@@H](c4ccccc4)[C@@H](c4ccccc4)N3[C@@H](c3ccc(O)cc3)[C@]13C(=O)Nc1ccc(C#CC4=CCCCC4)cc13)CC2,1.43
8,C=CC[C@]12N=C(c3ccc(OCCCO)cc3)O[C@H]1c1ccccc1N(Cc1ccccc1)C2=O,0.836
9,CN1C(=O)C2C=CC(C(O)c3ccccc3)N(Nc3ccccc3)C2C1=O (stereo not given),-0.674
10,COc1ccc([C@H]2C[C@H]3C(Br)=C[C@@H]2C(=O)[C@]32CO2)cc1,0.202
11,CC(C)C(CO)N1C(=O)[C@@H]2[C@H]3C(=O)OCC=C[C@H]3OC23C=CCN(C(C)C)C(=O)[C@@H]13 (stereo not given in full),0.354
12,CCCCCN1CC=CC23O[C@@H]4/C=C\CCCOC(=O)C4[C@H]2C(=O)N(CCCO)[C@@H]3C1=O (stereo not given in full),-0.352
13,CCCC[C@@H]1C[C@H]1[C@@H](NC(=O)c1ccco1)c1ccc(C(=O)OC)cc1,-0.76
14,C=CCOC(=O)[C@H]1[C@@H]2C(=O)O[C@@H](c3ccccc3)[C@@H](c3ccccc3)N2[C@@H](c2ccc(OCCOC(=O)[C@@H]3C[C@@H]4C(=O)N[C@@H](CCCCN(C)C)C(=O)N4[C@@H]3c3ccc(O)cc3)cc2)[C@]12C(=O)Nc1ccc(I)cc12,1.08
15,CN1C(=O)[C@]2(Cc3ccccc3)N=C(c3ccc(OCCCO)cc3)O[C@@H]2c2ccccc21,0.459
16,CN(C)CCCNC(=O)[C@@]1(c2ccc([N+](=O)[O-])cc2)CC(=O)N(C2CCCCC2)[C@@H]1c1ccc(CO)cc1I,0.381
17,COCC(=C=CC[C@@H](O)c1ccccc1OCCO)C[C@@H](O)c1cc(Cl)cc(Cl)c1O,1.23
